FMDV inh = foot and mouth disease virus antiviral activity; actives 1.2% (n = 410,000); FMDV antiviral cell-based qHTS; Potency, µM (doses to about 57.9 µM), usual class: inhibitors; calls by dose curve; tested in HEK293T cells; note: read-out not given here; nearly all actives have a fitted effect of over 45% in size
Sm TGR block = S. mansoni TGR enzyme inhibition; purified TGR, DTNB reduction, TNB absorbance 405 nm; Potency, µM (series often up to 114 µM), hits mostly inhibitors; AID 485364; actives 3% (n = 360,000); active = well fitted inhibition curve with a large enough effect; inconclusive = small, poorly fitted or top-dose-only effect; inactive = no such curve, though single readings can be large or run the other way; note: nearly all actives have a fitted effect of over 60% in size
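Kinetic colorimetric format: TGR-catalysed, NADPH-driven DTNB reduction monitored via TNB absorbance. Enzyme dispensed at 20 nM; compound exposure 15 min at room temperature before reaction start.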
Shiga inhibitor = inhibitors of Shiga toxin in Vero cells; inhibition, % at 38.7 µM; AID 2315; actives 9.2% (n = 290,000); Vero cells, Shiga toxin protein synthesis inhibition reporter; in the data active = inhibition mostly above about 28%, no sharp cut-off; inactive = mostly below about 43%
Cycloheximide cs = counter-screen hit for Shiga toxin inhibitors, cycloheximide; actives 12% (n = 300,000); cell reporter, cycloheximide protein synthesis inhibition counterscreen; max response, %; in the data active = max response mostly above about 13%, no sharp cut-off; inactive = mostly below about 14%; note: read at 38.3 µM for the half of the compounds with a filed dose
A number is an active result; n = inactive; u = inconclusive; x = no result given; + = active, no number. The list is not random: actives were taken first. Their share in the collection is about 12%.

SMILES | FMDV inh | Sm TGR block | Shiga inhibitor | Cycloheximide cs
O=C(O)CC12CC3CC(C1)CC(n1ncc(NCc4ccccc4Cl)c(Cl)c1=O)(C3)C2 | n | n | n | n
C=C1C(=O)O[C@@H]2[C@H]1CC[C@H](C)[C@]1(O)CCC(=O)[C@@]21C | n | u | n | 21.1
CCOC(=O)c1cnc(NCc2ccccc2OC)c2ccccc12 | n | n | x | x
CC(C)c1c(C(=O)NCc2ccccn2)cnn1-c1nccc(-c2ccccc2F)n1 | n | x | x | x
CC1CCN(c2nc(N(C)c3ccccc3)nc(N)c2[N+](=O)[O-])CC1 | n | n | n | 11
Cc1cc(N/N=C/c2ccccc2O)nc(-c2ccccc2O)n1 | n | n | 46 | 25
Cc1ccc(NC(=O)Cn2c(=O)n(Cc3nc(C)no3)c(=O)c3cc4c(cc32)OCO4)c(C)c1 | n | n | x | x
O=C(Nc1ccc(N2CCOCC2)c(Cl)c1)c1cccnc1 | n | n | 52.7 | 26.2
Fc1ccc(CSc2nnc(-c3ccncc3)o2)cc1 | n | x | n | n
Cc1ccccc1NC(=O)c1c(NC(=O)C(C)Oc2cccc(Cl)c2)sc2c1CCCC2 (stereo not given) | n | n | x | x
C=CCSc1nnc(-c2sc(-c3ccccc3)nc2C)n1C | n | n | n | 41.6
Cc1ccc(-c2nnc(SCC(=O)N3CCc4ccccc43)o2)cc1 | n | n | x | x
O=NN(CC(=O)NN=CC=Cc1ccccc1)CC(=O)NN=CC=Cc1ccccc1 | n | x | x | x
CCN(CC)S(=O)(=O)c1ccc2c(c1)nc(-c1ccccn1)n2C | n | u | 82.9 | 23.4
CCOC(=O)C1=C(CS(=O)(=O)c2ccc(C(C)(C)C)cc2)NC(=O)NC1c1cccc(OC)c1 (stereo not given) | u | n | x | x
CCOc1ccccc1NC(=O)C(Cc1ccccc1)NS(=O)(=O)c1ccc2c(c1)oc(=O)n2C (stereo not given) | n | n | x | x
C=CCOC(=O)C1=C(C)NC(SCC(=O)NC(=O)OCC)=C(C#N)C1c1cccnc1 (stereo not given) | n | 40µM | n | n
CCOc1ccc(N(CC(=O)Nc2cccc(Br)c2)S(C)(=O)=O)cc1 | n | n | 64 | 26
COc1ccc(-n2c(Cc3cccn3C)nnc2SCC(=O)Nc2ccc(Cl)cc2)cc1 | n | 50µM | n | n
OCc1nc2ccccc2n1CCCOc1ccc(Br)cc1 | n | n | 40 | 21
O=C(c1cc2c(s1)CCCC2)n1cccn1 | n | n | n | 18
Cc1c(C(=O)NCCc2ccc(Cl)cc2)cccc1-n1cnc2cccnc21 | u | n | x | x
O=C(O)c1ccccc1C(=O)Nc1cc(-c2ccccc2)[nH]n1 | n | n | n | n
C=CCNC(=O)C1CC(=O)N(c2ccc(OCC(=O)Nc3ccccc3)cc2)C1 (stereo not given) | n | n | 47.9 | 30.1
Cc1noc(C)c1CC(=O)N1CCOc2c(cc(-c3nc4ccccc4s3)cc2OC2CCOC2)C1 (stereo not given) | n | x | x | x
SMILES | FMDV inh | Sm TGR block | Shiga inhibitor | Cycloheximide cs
COc1cc(/C=C/c2ccc3cccc(O)c3n2)cc(OC)c1OC | n | n | 63 | 33
CC(=O)c1ccc(C(=O)N2CCc3c(cnc(C)c3CNC(=O)c3ccc4c(c3)OCO4)C2)s1 | n | x | x | x
O=S(=O)(c1ccccc1)c1nc(-c2ccc(F)cc2)oc1NCC1CCCO1 (stereo not given) | n | 45µM | x | x
Cc1ccc(C(=O)O/N=C(\N)c2cccnc2)cc1[N+](=O)[O-] | n | u | 18 | 78
Cc1cccc(-n2c(=S)[nH]c3c(oc4ccccc43)c2=O)c1 | n | n | n | 8.7
O=C(Nc1ccccc1Cl)c1cccc(NC(=O)C2CCCC2)c1 | n | n | n | 12
Cc1csc(=S)n1-c1ccccc1 | n | n | n | n
Cc1ccc(S(=O)(=O)N(C)C)cc1NC(=O)c1ccc2ccccc2n1 | n | n | n | 37
COc1ccc(OC)c(C2Nc3c(C)cc(C)cc3-c3cc(C)nn32)c1 (stereo not given) | n | n | x | x
CC1CC(C)CN(CC(=O)Nc2ccc3c(c2)OCCO3)C1 (stereo not given) | n | n | 74 | 48
Cc1nn(CCC(=O)N2CCN(c3ccccc3)CC2)c(C)c1S(=O)(=O)N1CCCC1 | n | n | x | x
CCOc1ccc(CNCc2cccnc2)cc1 | n | n | n | n
Cc1cccc2sc(NC(=O)CSc3nc4ccccc4o3)nc12 | n | n | n | n
Cn1cnc([N+](=O)[O-])c1S(=O)(=O)c1ccc(Cl)cc1 | 14µM | 0.1µM | n | n
C/C(CC(=O)Nc1ccc2ccccc2c1)=N\NC(=O)c1cnccn1 | n | u | 52 | 29
O=C(CSCc1ccccc1)NCCc1ccc(F)cc1 | n | n | n | 17
Cc1ccccc1Cn1cc(CCC(=O)NCc2cccc(Br)c2)c2ccccc21 | n | n | x | x
O=C(c1ccccc1)c1ccc(N2CCOCC2)cc1 | n | x | x | x
Cc1cc(-c2ccccc2)nc2cc(C(=O)Nc3cc(C(F)(F)F)ccc3Cl)nn12 | n | n | x | x
COc1ccc(-c2nc3cnc(N4CCOCC4)nc3n(-c3ccc(OC)cc3)c2=O)cc1 | n | x | x | x
COc1cc(OC)c(NS(=O)(=O)c2c(C)nc3sc(C)cn3c2=O)cc1Cl | n | n | x | x
O=C(NCc1cccnc1)C1CCCN(S(=O)(=O)c2ccccc2)C1 (stereo not given) | x | u | n | n
CCOC(=O)C1(CC2CCCCO2)CCN(S(=O)(=O)c2ccsc2)CC1 (stereo not given) | n | n | n | 13.0
COc1ccc(-c2csc(NNC3=NCCCCC3)n2)cc1 | n | n | 26.1 | 29.5
COc1ccc(NC(=O)c2cc(C(C)C)on2)cc1OC | n | n | 44.7 | 43.6
SMILES | FMDV inh | Sm TGR block | Shiga inhibitor | Cycloheximide cs
CCCn1c2ccccc2c2cnn(CC(=O)NCc3ccc(OC)cc3)c(=O)c21 | n | n | x | x
COc1ccccc1NC(=O)c1cc2c(C)nn(-c3ccccc3)c2s1 | n | n | x | x
O=C(Nc1ccccc1F)c1ccc2snnc2c1 | n | n | 60.2 | 37.8
COc1ccc(-c2cn3cc(C(=O)NN)ccc3n2)cc1 | n | n | 42 | 24
COc1ccc(C(=O)N2CCCCC2c2cc(C(=O)NCc3ccc(F)cc3)no2)cc1 (stereo not given) | n | x | x | x
Cc1cc(/C=C(/C#N)c2nc3ccccc3[nH]2)c(C)n1-c1cccc([N+](=O)[O-])c1 | n | n | 37 | 32
Cc1ccc(OCCOc2ccc(Br)cc2)c([N+](=O)[O-])n1 | n | n | 154.3 | 71.8
O=C(Nc1ccccc1)OCc1ccccn1 | n | n | 57.0 | 26.0
Cc1cccc(NC(=O)c2c(O)c3ccccc3[nH]c2=O)c1 | n | n | 38.1 | 32.8
COc1ccccc1N1CCN(C(=O)C2CCCN(S(=O)(=O)c3ccc(C)cc3)C2)CC1 (stereo not given) | u | n | x | x
CC(=O)NCCNc1ncnc2ccc(-c3ccccc3C)cc12 | n | x | x | x
Cc1nc2nc(NC(=O)C(C)(C)C)[nH]n2c(=O)c1Cc1ccccc1 | n | n | x | x
O=C(NC(=S)NNC(=O)c1ccccc1F)c1cccnc1 | n | n | 55 | 20
CC(C)CNc1nc(NC(C)(C)C)nc(Oc2ccc(=O)n(-c3ccccc3)n2)n1 | n | n | x | x
COc1ccc(OCc2cc(C(=O)N3CCCCCCC3)no2)c(Cl)c1 | n | n | 61 | 40
O=C1C2=C(C(=O)c3ccccc31)C1O[C@](c3ccsc3)(Cc3c1ccc1ccccc31)O2 | x | u | + | 33
Cc1ccc(C(=O)c2oc3ccccc3c2NC(=O)COc2ccccc2C)cc1 | n | n | x | x
COc1ccc2oc(=O)c(-c3nc(C)cs3)cc2c1 | n | n | 45 | 32
